By AC50 is commonly meant the concentration giving half of the maximal activity seen.

Active and inactive are the calls of the source. The calls were made as follows: active = hit-call score of the fitted dose curve at least 0.9, where 1 is the maximum; inactive = score below 0.9.

Read-out in the assay: Human Leukocyte Antigen - DR isotype (HLADR), HLA-DRA (gene 3122)
Put plainly: BSK_3C_HLADR: BioMAP Diversity Plus: 3C Assay for Human Leukocyte Antigen - DR isotype (HLADR) Biomarker Activity (AID 2283019). The note with it: primary human endothelial cells (HUVEC); actives raise or lower the signal. The procedure:
BSK_3C is a cell-based, multiplexed-readout assay that uses umbilical vein endothelium, a human vascular primary cell, with measurements taken at 24 hours after chemical dosing in a 96-well plate.BSK_3C_HLADR is an assay component measured in the BSK_3C assay. It measures HLA-DR antibody related to regulation of gene expression using ELISA technology.Data from the assay component BSK_3C_HLADR was analyzed into 1 assay endpoint. This assay endpoint, BSK_3C_HLADR, was analyzed with bidirectional fitting relative to DMSO as the negative control and baseline of activity. Using a type of binding reporter, gain or loss-of-signal activity can be used to understand changes in the signaling as they relate to the gene HLA-DRA. Furthermore, this assay endpoint can be referred to as a primary readout, because this assay has produced multiple assay endpoints where this one serves a signaling function. To generalize the intended target to other relatable targets, this assay endpoint is annotated to the cell adhesion molecules intended target family, where the subfamily is MHC Class II.
The levels of cell surface (or secreted, indicated by the prefix "s") biomarker endpoints were measured by ELISA. Overt cytotoxicity to cells in confluent adherent cultures (all systems other than the BT system) was assessed by measuring total protein levels using sulforhodamine B (SRB) staining in parallel cultures at the time of biomarker measurements, indicated as SRB endpoints. For proliferation assays for adherent cell types, individual cell types are cultured at sub-confluence and relative cell numbers quantified by SRB staining at time points optimized for each system (48 h: 3C and CASM3C systems; 72 h: BT and HDF3CGF systems; 96 h: SAg system). SRB was performed by staining cells with 0.1% SRB after fixation with 10% TCA and reading wells at 560 nm.Viability and proliferation of PBMC (T cells) was quantified by Alamar Blue reduction for the SAg and BT systems. For PBMC viability (referred to as PBMC Cytotoxicity within the assay endpoint names), cells were plated (75,000/well in a 96-well plate) and then chemical samples added for 1 h before addition of activators, SEB and TSST-1 (20 ng/mL final concentration each). Cells were incubated for 90 h. Then, Alamar Blue (20 uL/well) (Invitrogen, Cat DAL1100) was added for 6 h, and the plates were read with a fluorescence microplate reader at 546/580 nm (excitation/emission). For PBMC proliferation, cells were plated and activated as above but incubated for only 16 h prior to addition of Alamar Blue. Plates were read after 6 h.
With `COc1ccc2c(c1)c(CC(=O)O)c(C)n2C(=O)c1ccc(Cl)cc1`, the result was inactive.
The same measure, in the same setting: to `CCCCCCCCCCC` belongs “inactive”.
On to `CCc1c(C(=O)NN2CCCCC2)nn(-c2ccc(Cl)cc2Cl)c1-c1ccc(Br)cc1`, for which the half-maximal activity concentration (AC50) is 10.4 µM (active).
Turning to `CCOC(=O)CCC(=O)OCC`, the outcome was inactive.
For the compound `CCCCCCCCCCCCCCCC`, the result was inactive.
As to `COCCOCCOC`, the outcome was inactive.
The same measure, in the same setting: with `Cc1cccc(C)c1O` the entry was “inactive”.
Turning to `O=[N+]([O-])C(CO)(CO)CO`, the result was inactive.
Still for that read-out and setting: to `CN1CCCC1=O` belongs “inactive”; to `CC(=O)Oc1ccccc1C(=O)O`, “inactive”.
As to `CCCCCCCCCCCCCO`, the AC50 was 35.8 µM (active).
As for `Clc1cc(Cl)c(Cl)cc1Cl`, the outcome was inactive.
The same measure, in the same setting: to `CCOC(=O)C(C)(C)Oc1ccc(Cl)cc1` belongs “inactive”.
On the same count and under the same terms, with `C=CCOC(=O)c1ccccc1C(=O)OCC=C` the entry was “inactive”.
On the same count and under the same terms, to `C[Si]1(C)O[Si](C)(C)O[Si](C)(C)O[Si](C)(C)O1` belongs “inactive”; to `Oc1ccc2c(c1)OC[C@@H](N1CCC(O)(c3ccc(F)cc3)CC1)[C@H]2O`, “inactive”; to `CCCCCCCCCCCCCCCCCC(=O)O`, “inactive”.
Turning to `Cc1cccc(Nc2cc(Cl)nc(SCC(=O)O)n2)c1C`, the result was inactive.
Same read-out and setting: to `CC(CO)OC(C)CO` (stereo not given) (tested in a mixture with another compound) belongs “inactive”.
`COc1ccc(S(=O)(=O)N2C(=O)[C@@](c3ccccc3OC)(N3C[C@H](O)C[C@H]3C(=O)N(C)C)c3cc(Cl)ccc32)c(OC)c1`: the concentration at half-maximal activity (AC50) is 32.6 µM (active).
With `CCCCc1ccc2c(n1)[C@@H](c1ccc(OC)cc1C[C@H](C)C(=O)O)[C@H](C(=O)O)[C@H]2c1ccc2c(c1)OCO2`, the outcome was inactive.
The same measure, in the same setting: with `CCCCCC(=O)O` the entry was “inactive”.
Still for that read-out and setting: to `O=C(N[C@@H](Cc1ccccc1)[C@@H](O)C(=O)N1C[C@@H](O)[C@@H](O)C1)c1cc2cc(Cl)ccc2[nH]1` belongs “inactive”; to `CNC(=O)[C@H]1O[C@@H](n2cnc3c(NCc4cc(Cl)ccc4OCc4cc(C)no4)ncnc32)[C@H](O)[C@@H]1N`, “inactive”.
As to `Nc1ccccc1N`, the concentration at half-maximal activity (AC50) was 20 µM (active).
On to `COc1cc(-c2nc(NC(=O)c3cc4cc(C)cc(C)c4n3CC(=O)O)sc2CCC2CCCCC2)c(OC)cc1Cl`, for which the AC50 was 3.08 µM (active).
Consider `FC(F)(F)C(F)(F)C(F)(F)C(F)(F)C(F)(F)C(F)(F)CCI`, for which the outcome was inactive.
On to `CC(C)(C)c1cc(O)c(C(C)(C)C)cc1O`, for which the AC50 is 9 µM (active).
In the case of `CCCCCCCC=O`, the outcome was inactive.
Still for that read-out and setting: with `Nc1nc(N)c2nc(CNc3ccc(C(=O)N[C@@H](CCC(=O)O)C(=O)O)cc3)cnc2n1` the entry was “inactive”.
Consider `CN[C@H]1CC[C@@H](c2ccc(Cl)c(Cl)c2)c2ccc(S(N)(=O)=O)cc21`, for which the AC50 was 14.7 µM (active).
The same measure, in the same setting: to `Cc1nc(-c2ccc3c(c2)CCN(CCC2CCC(NC(=O)/C=C/c4ccc(F)cc4)CC2)CC3)no1` (stereo not given) belongs 5.83 µM (active).
For the compound `CCCc1cc(=O)[nH]c(=S)[nH]1`, the result was inactive.
Turning to `CC1(C)NC(=O)NC1=O`, the result was inactive.
Still for that read-out and setting: to `CCNc1cccc(C)c1` belongs “inactive”; to `Cc1cccc([N+](=O)[O-])c1C`, “inactive”.
The same measure, in the same setting: to `Oc1ccc2ccccc2c1N=Nc1ccccc1` belongs “inactive”; to `NS(=O)(=O)c1cc2c(cc1Cl)NCNS2(=O)=O`, “inactive”; to `Cc1nc(C)nc(N2C[C@@H](C)N(c3ccnc([C@@H](C)O)n3)[C@@H](C)C2)n1`, “inactive”.
Still for that read-out and setting: with `c1cc(-c2ccncc2)ccn1` the entry was “inactive”.

(Values after PubChem BioAssay (EPA / NIEHS).)
